{"source": "PubChem BioAssay (NCATS)", "note": "Inconclusive results are not listed. A number with no mark means an inactive call. The source made the active and inactive calls. The call rests on the fitted dose curve; in most records, active means well fitted inhibition curve with a large enough effect; inconclusive means small, poorly fitted or top-dose-only effect; inactive means flat fitted curve, though single readings scatter. On the % scale 0 is the no-effect control and ±100 the full control effect; potency means the concentration at half of the fitted maximal effect.", "data": [{"tested_on": "KB-3-1", "experiment": "Cytotoxic Profiling of Annotated Libraries Using Quantitative High-Throughput Screening (AID 1296008); further: nearly all actives have a fitted effect of over 60% in size", "conditions": "Five cell lines viability, CellTiter-Glo ATP luminescence, 48-72 h; max response: active compounds read low", "description": "Cell-based phenotypic screening is a commonly used approach to discover biological pathways, novel drug targets, chemical probes and high-quality hit-to-lead molecules. Many hits identified from high-throughput screening campaign are ruled out through a series of follow-up potency, selectivity/specificity, and cytotoxicity assays. Prioritization of molecules with little or no cytotoxicity for a more in-depth downstream evaluation influence the future direction of projects, so cytotoxicity profiling of the screening libraries at early stage is essential for increasing the likelihood of candidate success. […] For the annotated library, we also examined the primary targets and mechanistic pathways regularly associated with cell death. To our knowledge, this is the first study to use high-throughput screening to profile large libraries for cytotoxicity assessment in both normal and cancer cell lines. In summary, the results generated here constitutes a valuable resource for the scientific community and provides insight on identifying cytotoxic compounds with particular mechanisms of action, and prioritizing compounds with suitable cytotoxicity profile for further evaluation.\nA pintool (Kalypsys) was used to transfer 23 nL of compound solution to the 1536-well assay plates. After 48 or 72 hr incubation at 37 degree Celsius, 5% CO2 and 95% humidity, 2.5 uL of CellTiter-Glo (Promega) was dispensed into each well using a dispenser (Aspect Automation, St. Paul, MN) with solenoid valves (Lee Valves, Westbrook CT). Plates were left at room temperature for 10 min before imaging the ATP-coupled luminescence using a ViewLux microplate imager (PerkinElmer, Waltham, MA).", "units": {"max response": "%"}, "values": [{"molecule": "O=C(Nc1ccc(S(=O)(=O)N2CCOCC2)cc1)c1cc(Cl)ccc1NS(=O)(=O)c1ccc(Cl)s1", "max response": -23.1}, {"molecule": "CC(C)(c1ccc(O)cc1)c1ccc(O)cc1", "max response": -17.4}, {"molecule": "Nc1ncnc2n[nH]c(Nc3ccc(F)cc3)c12", "outcome": "inactive"}, {"molecule": "Cc1nc([N+](=O)[O-])cn1-c1ccc([N+](=O)[O-])cc1", "max response": 5.55}, {"molecule": "Cc1c(C)c2c(c(C)c1OC(=O)CCC(=O)OCCO)CC[C@@](C)(CCC[C@H](C)CCC[C@H](C)CCCC(C)C)O2", "max response": -31.1}, {"molecule": "CN(CC1(C)CCCO1)S(=O)(=O)c1ccc(Cl)c(S(N)(=O)=O)c1", "note": "(stereo not given)", "outcome": "inactive"}, {"molecule": "CN1C(CSCC(F)(F)F)Nc2cc(Cl)c(S(N)(=O)=O)cc2S1(=O)=O", "note": "(stereo not given)", "max response": 38.2}, {"molecule": "CSc1ccc(/C=C2/C(C)=C(CC(=O)O)c3cc(F)ccc32)cc1", "max response": -18.2}, {"molecule": "CO[C@]1(NC(=O)CSC(F)F)C(=O)N2C(C(=O)O)=C(CSc3nnnn3CCO)CO[C@H]21", "outcome": "inactive"}, {"molecule": "O=C(O)[C@@H](O)[C@H](O)[C@H](O)[C@@H](O)C(=O)O", "max response": -10.9}, {"molecule": "Nc1c(NC/C=C\\COc2cc(CN3CCCCC3)ccn2)c(=O)c1=O", "Potency": "23.1 µM (active)"}, {"molecule": "C[N+]1(CC2COC(c3ccccc3)(c3ccccc3)O2)CCCCC1", "note": "(stereo not given)", "max response": -21.8}, {"molecule": "Cc1cc(C(C)(C)C)c(O)c(C(C)(C)C)c1", "max response": -9.85}, {"molecule": "CC[N+](CC)(CC)CCOC(=O)C(C1CCCC1)C1CCCC1", "max response": 9.62}, {"molecule": "CN1CCC(=C2c3ccccc3CCc3cccnc32)CC1", "max response": -10.8}, {"molecule": "Cc1ncc(CO)c(CO)c1O", "max response": -24.2}, {"molecule": "CC(=O)O[C@@H]1C(=O)O[C@@H]2[C@H]1OC(=O)[C@@H]2OC(C)=O", "outcome": "inactive"}, {"molecule": "CC(=O)OC/C=C(C)/C=C/C=C(C)/C=C/C1=C(C)CCCC1(C)C", "max response": -3.66}, {"molecule": "CC(C(=O)O)c1ccc(/C=C2\\CCCCC2=O)cc1", "note": "(stereo not given)", "outcome": "inactive"}, {"molecule": "OC[C@]1(O)OC[C@@H](O)[C@H](O)[C@@H]1O", "max response": -6.46}, {"molecule": "Brc1ccccc1-c1ccccc1", "max response": -3.53}, {"molecule": "Cn1cc(S(C)=O)c(=O)c2ccc(F)cc21", "note": "(stereo not given)", "max response": 2.67}, {"molecule": "NCC(=O)O", "max response": -10.5}, {"molecule": "COc1cc(C(=O)NC2CCCNC2)cc(OC)c1OC", "note": "(stereo not given)", "max response": -17.2}, {"molecule": "CN1CCC(N(Cc2cccs2)c2ccccc2)CC1", "max response": -11.3}, {"molecule": "OCCCc1ccccc1", "max response": -4.85}, {"molecule": "CCCCCCCCCCCCCCCC[n+]1ccccc1", "Potency": "14.6 µM (active)"}, {"molecule": "Cc1cccc(N(C)C(=S)Oc2ccc3c(c2)CCC3)c1", "max response": -1.52}, {"molecule": "CC(C)(C)C(O)/C=C/c1ccc2c(c1)OCO2", "note": "(stereo not given)", "max response": -0.272}, {"molecule": "COc1ccccc1OCC1CNC(=O)O1", "note": "(stereo not given)", "max response": -0.906}, {"molecule": "CC(C)N(CCC(=O)c1ccc2ccccc2c1)Cc1ccccc1", "max response": -5.46}, {"molecule": "CC(NCCC(c1ccccc1)c1ccccc1)c1ccccc1", "note": "(stereo not given)", "max response": -10.5}, {"molecule": "CCOC(=O)NNc1ccc(N(CC)CC(C)O)nn1", "note": "(stereo not given)", "max response": -6.42}, {"molecule": "CC(=O)OCC(=O)[C@@]1(O)[C@H](OC(C)=O)C[C@H]2[C@@H]3CCC4=CC(=O)C=C[C@]4(C)[C@@]3(F)[C@@H](O)C[C@@]21C", "max response": 1.08}, {"molecule": "COc1cccc2c1[C@@H]1CN(CCCCn3c(=O)[nH]c4c(sc5ncc(-c6ccccc6)nc54)c3=O)C[C@@H]1CO2", "max response": 2.96}, {"molecule": "O=C(O)c1ccccc1S", "max response": -5.69}, {"molecule": "CC(=O)OCC[N+](C)(C)C", "max response": 2.39}, {"molecule": "O=C(NN1CCCC1)NS(=O)(=O)c1ccc(Cl)cc1", "max response": 5.98}, {"molecule": "CN(C)C(=O)CNC(=O)Cc1ccccc1", "outcome": "inactive"}, {"molecule": "CCCC(=O)O[C@]1(C(=O)COC(=O)CC)CC[C@H]2[C@@H]3CCC4=CC(=O)CC[C@]4(C)[C@H]3[C@@H](O)C[C@@]21C", "max response": -1.68}]}]}
